The record followed here is ChEMBL document CHEMBL4513216, “Probing the Open Global Health Chemical Diversity Library for Multistage-Active Starting Points for Next-Generation Antimalarials” (ACS Infect Dis, 2020).

Structures are written as SMILES. About 8,600 (12%) of roughly 69,000 compounds showed an effect of 50% or more. The full list was thinned out, with strong results kept by preference.

For this assay, the system named is Plasmodium berghei. Description: Screen against P. berghei liver stage (PbLuc), transformed with Luciferase, at 10uM. Format: functional, HepG2. Particulars: tested at 10 uM.
As to `CCc1nnc2n1CCN(C(=O)c1ccc3c(c1)[nH]c(=O)n3C)C2`, the INHIBITION is recorded as 8.38%.

For `Cn1cc(-c2cc(-c3cnn(C)c3)n(CC(=O)NC3CC3)n2)cn1`, the INHIBITION amounted to 44.3%.

For the molecule `CC1CN(C(=O)Nc2cccc(CN3CCOC3=O)c2)CCO1` (configuration not stated), the INHIBITION is recorded as -43.9%.

As to `CC(=O)N1CCCC1c1nc(C)no1` (configuration not stated), the INHIBITION was found to be 7.05%.

With `CC(=O)NCCc1ccc(S(=O)(=O)Nc2ccc(C)c(F)c2)s1`, the INHIBITION is 32.3%.

`Cc1cc(N(C)C)nc(N2CCn3c(C)nnc3C2)n1`: the INHIBITION is 51.1%.

Turning to `CCC(O)CN1CCN(C(=O)Cc2ccccc2Cl)CC1` (configuration not stated), the INHIBITION is 18.625%.

On to `O=S(=O)(Cc1ccc(F)cc1)NCc1nnc2n1CCC2`, for which the INHIBITION is listed as 68.9%.

With `CCc1cn[nH]c1C1CCN(c2cc(C)c3cccc(OC)c3n2)CC1`, the INHIBITION stood at 42.7%.

In the case of `N#Cc1ccc(N2CCCC3(CCN(c4cccnc4)CC3)C2)cc1`, the INHIBITION was determined as 85.6%.

As for `Clc1ccc2nc(N3CCC(NCCCC4CCOC4)CC3)sc2c1` (configuration not stated), the INHIBITION is reported as 88.1%.

As to `COCCCN(CCOC)C(=O)Nc1ccccc1-n1cccn1`, the INHIBITION was 32.2%.

For `Cn1cc(CN2C[C@@H]3COC[C@]3(CNC(=O)c3ccsc3)C2)cn1`, the INHIBITION is 34.7%.

For the molecule `Cn1ccnc1CN1CCC2(CC1)COC2`, the INHIBITION is recorded as 61.3%.

Regarding `CCOC1COC2(CCN(S(=O)(=O)c3cccc(F)c3)CC2)C1` (configuration not stated), the INHIBITION was 29.6%.

For `CC1CCCN(Cc2ccc(C(N)=O)cc2)C1` (configuration not stated), the INHIBITION was found to be 50.5%.

For `CN(CCc1ccccn1)C(=O)CCC1CCCN(c2cnccn2)C1` (configuration not stated), the INHIBITION worked out at 27.6%.

On to `O=C1C[C@H]2[C@@H](CCN2C(=O)Cc2ccccc2)N1Cc1cccnc1`, for which the INHIBITION turned out to be -6.05%.

Consider `O=C(O)c1cc(-c2ccc3c(c2)OCO3)cc(S(=O)(=O)NC2CC2)c1`, for which the INHIBITION came out at 8.74%.

With `Cc1cc(NC(=O)Cn2ccccc2=O)n(C)n1`, the INHIBITION is on record as 11.5%.

Regarding `CC(C)c1noc(CS(=O)(=O)CC(=O)NCc2ccccc2)n1`, the INHIBITION came out at 10.6%.

Take `Cc1nc(N2CCC3(CCCNC3=O)C2)nc2c1CCCC2` (configuration not stated): the INHIBITION turned out to be 47.5%.

On to `Cc1nnc(CNCC2(O)CCCN(Cc3ccc(F)c(F)c3)C2=O)[nH]1` (configuration not stated), for which the INHIBITION is on record as -1.33%.

As to `Cc1ccc(CN2CC[C@H]3[C@H]2CCN3S(=O)(=O)C2CC2)cc1`, the INHIBITION amounted to 8.85%.

With `CC1CCN(Cc2ccccc2CNC(=O)C2CNC(=O)N2)CC1` (configuration not stated), the INHIBITION is 13.8%.

`COc1cccc(CNc2cccnc2-n2cccn2)c1OC`: the INHIBITION was 17.3%.

With `O=C(C1CCC1)N1CCC2(COCc3cnc(N4CCOCC4)nc32)C1` (configuration not stated), the INHIBITION was found to be -4.56%.

`CCC(O)CN1CCN(C(=O)CCc2c(C)noc2Cl)CC1` (configuration not stated): the INHIBITION is 25.1%.

As for `CC(C)c1nc(CNc2nccc(CCC(F)(F)F)n2)cs1`, the INHIBITION is reported as 16.2%.

For the molecule `CN(C)c1nc2sc(C(=O)N3CCN(C(=O)OC(C)(C)C)CC3)cc2s1`, the INHIBITION is -9.39%.

Turning to `CNC(=O)C(C)(C)N1CCC[C@H]1C(=O)NCC(C)C`, the INHIBITION is recorded as 27.2%.

Turning to `CCS(=O)(=O)NCC(=O)NC1(C)CCc2ccccc2C1` (configuration not stated), the INHIBITION worked out at -9.39%.

Consider `CNC(=O)c1cccc(CNC(C)c2cc(C)ccc2OC(F)F)c1` (configuration not stated), for which the INHIBITION stood at 51.5%.

With `CN(C)CCN1CCO[C@@H]2CCN(C(=O)c3cccn3C)CC[C@H]21`, the INHIBITION amounted to -16.2%.

For the molecule `O=c1[nH]c(CN2CCCC(Cn3cncn3)C2)nc2ccccc12` (configuration not stated), the INHIBITION is on record as 21.01%.

As to `Cc1ccc(C(=O)NCCC2CN(C3CCCC3)CCO2)c(C)c1` (configuration not stated), the INHIBITION was 66.8%.

With `Cn1ncc2c(NC3CCSC3)nc(-c3ccncc3)nc21` (configuration not stated), the INHIBITION worked out at 61.6%.

Regarding `COC(C)(CNS(=O)(=O)c1cccnc1)c1ccccc1F` (configuration not stated), the INHIBITION amounted to 12.1%.

Consider `CCCS(=O)(=O)N1C[C@@H]2CN(Cc3ccco3)CCO[C@@H]2C1`, for which the INHIBITION was -32.6%.

As to `O=C(NCC(c1cccs1)N1CCOCC1)c1ccc(F)cc1Cl` (configuration not stated), the INHIBITION turned out to be -14.5%.

`CN1C[C@@H]2COC[C@]2(C(=O)NCCc2cccs2)C1`: the INHIBITION is 34.6%.

As to `CCCOc1ncccc1CNc1nnc(C)c(C)c1C#N`, the INHIBITION was 41.15%.

Consider `CN(C)C(=O)Cc1nc(CN2CCCCC2Cn2cncn2)cs1` (configuration not stated), for which the INHIBITION amounted to 19.1%.

Turning to `CCS(=O)(=O)CCNC(=O)C1(c2cccc(Cl)c2)CC1`, the INHIBITION is on record as 44.8%.

On to `O=C(CC(F)(F)F)N1C[C@@H]2CC[C@H]1CN(Cc1ccccc1)C2`, for which the INHIBITION was -8.47%.

As for `Cc1c(NC(=O)N(C)CCn2cnnc2)cccc1OC1CCCC1`, the INHIBITION is 13.3%.

Regarding `CCO[C@H]1CO[C@@]2(CCCN(S(=O)(=O)c3cccnc3)C2)C1`, the INHIBITION came out at 34.6%.

In the case of `CCNC(=O)C1(Cc2cc(-c3ccccc3)no2)CCCN(C(C)=O)C1` (configuration not stated), the INHIBITION is recorded as 42.5%.

`O=S1(=O)CCC(S(=O)(=O)c2cccc(S(=O)(=O)N3CCCC3)c2)C1` (configuration not stated): the INHIBITION is given as 36.3%.

Regarding `CC1CCN(CCNC(=O)C(C)n2cncn2)CC1` (configuration not stated), the INHIBITION came out at 22.3%.

In the case of `O=C1CC2(CCN(C(=O)c3ccccn3)CC2)Oc2c(Cl)cc(Cl)cc21`, the INHIBITION is given as 4.57%.

Take `CNC(C)Cc1ccccc1Sc1ccc(O)cc1` (configuration not stated): the INHIBITION is recorded as -2.39%.
